# Where “and” joins values, the source holds several entries; their conditions need not be identical. Identical values can stand only once. Calls of active or inactive are those of the source. Unless noted, the rule behind the calls is not given here.
# Experiments:
# [1] = glutamate transport activators, MN-1 cells, MN-1 cell line (AID 1612); conditions: MN-1 motor neuron cells, stronger effect = higher value;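 note: tested at 1 µM final; 0% = mean of DMSO vehicle wells on each plate; positive means more glutamate uptake than control and negative means less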
# [2] = GFP-Q80 aggregate reduction, neuronal-like cells, cell-based, NGF-treated PC12, GFPQ80 (AID 1614); conditions: PC12 NGF-treated GFP-polyQ80 inclusion reduction;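 note: lower means fewer inclusions and 0 means no inclusions at all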
# [3] = 75Q-TubH aggregate inhibition, S. cerevisiae, yeast (AID 1616); conditions: S. cerevisiae 75Q-TubH polyglutamine aggregation suppression; stronger effect = higher value
# [4] = P. berghei load reduction in hepatocytes – cell-based, HepG2, luciferase luminescence, HepG2 viability, primary screen (AID 624349; in the data active = parasite load remaining mostly below about 12%, no sharp cut-off; inactive = mostly above about 10%;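 note: 100% = mean of DMSO negative control wells on the same plate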); conditions: P. berghei liver stage in HepG2, luciferase luminescence, concentration not given here; parasite load remaining: stronger effect = lower value; viability: measured here: HepG2 viability without parasites
# [5] = Wnt pathway potentiators raising nuclear beta-catenin – imaging, WNT3A-conditioned medium, mouse C2C12, NPC library, primary screen (AID 1117326; in the data active = nuclear beta-catenin stimulation mostly above about 4.2%, no sharp cut-off; inactive = mostly below about 10%); conditions: stronger effect = higher value
# [6] = compounds altering circadian rhythm period length – cell-based, LOPAC library, luminescence reporter (AID 2774); conditions: circadian reporter cells, at 7 µM, actives lie on both sides;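 note: values are relative to mean of DMSO wells on each plate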
# [7] = compounds altering viability of human ES cells (AID 493140); conditions: human embryonic stem cell survival screen; stronger effect = higher value;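 note: cells exposed to compounds for four days before counting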
# [8] = test system: Hepatitis C virus NS3 helicase; experiment: blockers of NS3h binding to ssDNA – biochemical, fluorescence polarization, LOPAC1280 library, primary screen (AID 687035; in the data active = inhibition above about 37%); conditions: Purified HCV NS3 helicase, Cy5-dT15 ssDNA binding fluorescence polarization; stronger effect = higher value; concentration not given here
# [9] = compounds altering Cy5-DNA-NS3h complex signal – biochemical, LOPAC1280, artefact control for HCV NS3 helicase inhibitor project (AID 687037); conditions: Cy5-DNA-NS3h complex fluorescence interference counterscreen
# [10] = antimalarial activity against Dd2 strain (AID 2302;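 active = growth inhibition above 50% at the single 2 µM test dose, taken to imply half-maximal potency below 2 µM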;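 note: 0% = DMSO untreated growth and 100% = chloroquine plus artemisinin killed control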); conditions: P. falciparum Dd2 in RBCs, LDH growth readout, 72 h; at 2 µM; stronger effect = higher value
# [11] = human hepatoma cell viability loss – ATP luminescence, cytotoxicity control for P. falciparum antimalarial project, primary screen (AID 2303;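 active = inhibition above 50%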;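 note: 0% = DMSO wells and 100% = digitonin-killed cells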); conditions: HepG2 viability, 24-48 h, at 10 µM, stronger effect = higher value
# [12] = molecular target: L-lactate dehydrogenase (Plasmodium falciparum (isolate CDC / Honduras)) (UniProt Q27743); experiment: PfLDH activity inhibition – cell lysate, 3D7 strain, counter-screen for P. falciparum growth inhibition project (AID 2304);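 note: 0% = vehicle and 100% = reference inhibitor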; conditions: P. falciparum 3D7 crude extract, LDH APAD/NBT absorbance; at 2 µM; stronger effect = higher value
# [13] = inhibition of 3D7 malaria parasite growth – strain 3D7 (AID 2306);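 note: 0% = DMSO wells and 100% = chloroquine plus artemisinin control wells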; conditions: P. falciparum 3D7 erythrocytic growth, LDH absorbance, 72 h; at 2 µM; stronger effect = higher value
# [14] = liver-stage malaria parasite load reduction – cell-based, known kinase inhibitor set, luminescence, hepatoma host viability (AID 624392); conditions: Plasmodium liver stage in hepatoma cells, luciferase luminescence, concentration not given here; liver cell % of control: measured here: host liver cell viability; parasite % of control: stronger effect = lower value;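 note: infected cells incubated roughly two days before readout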
# Chain of L-lactate dehydrogenase (Plasmodium falciparum (isolate CDC / Honduras)) (Q27743 whole entry, looked up): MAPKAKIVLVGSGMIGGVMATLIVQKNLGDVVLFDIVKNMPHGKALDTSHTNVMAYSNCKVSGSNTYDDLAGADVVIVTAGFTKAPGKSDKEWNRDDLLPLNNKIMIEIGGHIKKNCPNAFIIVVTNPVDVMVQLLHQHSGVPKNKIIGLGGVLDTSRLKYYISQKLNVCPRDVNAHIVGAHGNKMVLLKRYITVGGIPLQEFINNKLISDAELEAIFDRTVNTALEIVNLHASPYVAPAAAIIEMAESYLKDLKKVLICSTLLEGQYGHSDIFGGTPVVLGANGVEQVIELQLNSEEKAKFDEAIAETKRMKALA
smiles,measurement,setting,value
COc1ccc(C2C(=O)c3ccccc3C2=O)cc1,glutamate uptake change,[1],-8.78%
same,inclusion score,[2],2
same,aggregation suppression score,[3],0.401
same,parasite load remaining,[4],126% (inactive) and 58.9% (inactive)
same,viability,[4],68.9% and 89%
same,nuclear beta-catenin stimulation,[5]; at 10 µM,1.8% (inactive)
same,nuclear beta-catenin stimulation,"[5]; stimulation, at 2 µM",1.4%
CC(C)COCC(CN(Cc1ccccc1)c1ccccc1)N1CCCC1 (stereo not given),glutamate uptake change,[1],12.6%
same,aggregation suppression score,[3],1.08
same,period change,[6],0.04 h (inactive)
same,survival,[7],5.92 (inactive)
same,inhibition,[8],0% (inactive)
same,fluorescence ratio (interference),[9],1 (inactive)
same,nuclear beta-catenin stimulation,[5]; at 10 µM,0.1% (inactive)
same,nuclear beta-catenin stimulation,"[5]; stimulation, at 2 µM",-1.8%
CCCCCCCCNC(C)C(O)c1ccc(SC(C)C)cc1 (stereo not given),glutamate uptake change,[1],-7.34%
same,aggregation suppression score,[3],0.0242
same,survival,[7],0.25 (inactive)
same,nuclear beta-catenin stimulation,[5]; at 10 µM,-5.4% (inactive)
same,nuclear beta-catenin stimulation,"[5]; stimulation, at 2 µM",1.4%
O=C(OCC(O)CO)c1ccccc1Nc1ccnc2cc(Cl)ccc12 (stereo not given),glutamate uptake change,[1],4.05%
same,aggregation suppression score,[3],0.893
same,survival,[7],17.9 (inactive)
same,parasite load remaining,[4],9.85% (inactive) and 91.3% (inactive) and 74.6% (inactive)
same,viability,[4],47.1% and 73.6% and 92%
same,nuclear beta-catenin stimulation,[5]; at 10 µM,3.1% (inactive)
same,nuclear beta-catenin stimulation,"[5]; stimulation, at 2 µM",-0.3%
Clc1ccc(C(c2ccccc2Cl)C(Cl)Cl)cc1 (stereo not given),glutamate uptake change,[1],-9.79%
same,aggregation suppression score,[3],-1.87
same,period change,[6],-0.13 h (inactive)
same,parasite load remaining,[4],2.27% (inactive)
same,viability,[4],80.1%
same,inhibition,[8],-4% (inactive)
same,fluorescence ratio (interference),[9],0.9 (inactive)
same,nuclear beta-catenin stimulation,[5]; at 10 µM,4.5% (inactive)
same,nuclear beta-catenin stimulation,"[5]; stimulation, at 2 µM",0.2%
CCCCC(CC)CN1CN(CC(CC)CCCC)CC(C)(N)C1 (stereo not given),glutamate uptake change,[1],2.82%
same,aggregation suppression score,[3],0.306
same,survival,[7],6.83 (inactive)
same,parasite load remaining,[4],136% (inactive) and 95.8% (inactive) and 66.4% (inactive)
same,viability,[4],98.8% and 69.2% and 87.2%
same,nuclear beta-catenin stimulation,[5]; at 10 µM,-4.8% (inactive)
same,nuclear beta-catenin stimulation,"[5]; stimulation, at 2 µM",3.6%
COc1cc2c(Nc3ccc(Br)cc3F)ncnc2cc1OCC1CCN(C)CC1,growth inhibition,[10],16% (inactive)
same,inhibition,[11],10% (inactive)
same,inhibition,[12],5% (inactive)
same,growth inhibition,[13],97% (active)
same,liver cell % of control,[14],42.4% and 45.4% and 52%
same,parasite % of control,[14],0.285% (inactive) and 8.38% (inactive) and 117% (inactive)
same,nuclear beta-catenin stimulation,[5]; at 10 µM,-0.3% (inactive)
same,nuclear beta-catenin stimulation,"[5]; stimulation, at 2 µM",-0.9%
Oc1ccc(Cl)cc1Cc1cc(Cl)ccc1O,glutamate uptake change,[1],-22.2%
same,aggregation suppression score,[3],-0.099
same,parasite load remaining,[4],11.8% (inactive)
same,viability,[4],65.1%
same,nuclear beta-catenin stimulation,[5]; at 10 µM,10.6% (inactive)
same,nuclear beta-catenin stimulation,"[5]; stimulation, at 2 µM",5.8%
Cc1nc(N)nc(N)c1-c1ccc(Cl)c(Cl)c1,growth inhibition,[10],-1% (inactive)
same,inhibition,[11],66% (active)
same,inhibition,[12],3% (inactive)
same,growth inhibition,[13],95% (active)
same,nuclear beta-catenin stimulation,[5]; at 10 µM,42.9% (active)
same,nuclear beta-catenin stimulation,"[5]; stimulation, at 2 µM",55.1%
CCC(=O)O[C@H]1[C@H](O[C@@H]2[C@@H](C)[C@H](O[C@H]3C[C@@](C)(OC)[C@@H](O)[C@H](C)O3)[C@@H](C)C(=O)O[C@H](CC)[C@@](C)(O)[C@H](O)[C@@H](C)C(=O)[C@H](C)C[C@@]2(C)O)O[C@H](C)C[C@@H]1N(C)C,glutamate uptake change,[1],-11.5%
same,aggregation suppression score,[3],-0.59
same,parasite load remaining,[4],85.6% (inactive) and 40.4% (inactive)
same,viability,[4],67.9% and 93.1%
same,nuclear beta-catenin stimulation,[5]; at 10 µM,0.6% (inactive)
same,nuclear beta-catenin stimulation,"[5]; stimulation, at 2 µM",-0.8%
CN(Cc1cc(Br)cc(Br)c1N)C1CCCCC1,glutamate uptake change,[1],-11.2%
same,aggregation suppression score,[3],1.07
same,parasite load remaining,[4],167% (inactive) and 46% (inactive) and 10.9% (inactive)
same,viability,[4],89% and 109% and 68%
same,nuclear beta-catenin stimulation,[5]; at 10 µM,-0.1% (inactive)
same,nuclear beta-catenin stimulation,"[5]; stimulation, at 2 µM",-0.5%

# From PubChem BioAssay
